# Data: PubChem BioAssay AID376 (PDSP, 2006)
# The whole screen tested about 2,000 compounds, of which about 250 (12%) were called active. The sample as a whole holds a higher share of actives than the screen did. Unmarked numbers belong to inactive results. Cut-off read from the data, not from the text of the source: active = hERG blockade below about -20% or above about 20%; inactive = in between.
# Molecular target: Voltage-gated inwardly rectifying potassium channel KCNH2 (Homo sapiens) (UniProt Q12809)
# Experiment: modulators of KCNH2 ion channel function, cellular (AID 376);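 note: 0% = buffer alone and 100% = reference blocker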
# Conditions: hERG-expressing cells, channel activity single-concentration screen; concentration not given here
# Chain of Voltage-gated inwardly rectifying potassium channel KCNH2 (Homo sapiens) (Q12809 whole entry, looked up): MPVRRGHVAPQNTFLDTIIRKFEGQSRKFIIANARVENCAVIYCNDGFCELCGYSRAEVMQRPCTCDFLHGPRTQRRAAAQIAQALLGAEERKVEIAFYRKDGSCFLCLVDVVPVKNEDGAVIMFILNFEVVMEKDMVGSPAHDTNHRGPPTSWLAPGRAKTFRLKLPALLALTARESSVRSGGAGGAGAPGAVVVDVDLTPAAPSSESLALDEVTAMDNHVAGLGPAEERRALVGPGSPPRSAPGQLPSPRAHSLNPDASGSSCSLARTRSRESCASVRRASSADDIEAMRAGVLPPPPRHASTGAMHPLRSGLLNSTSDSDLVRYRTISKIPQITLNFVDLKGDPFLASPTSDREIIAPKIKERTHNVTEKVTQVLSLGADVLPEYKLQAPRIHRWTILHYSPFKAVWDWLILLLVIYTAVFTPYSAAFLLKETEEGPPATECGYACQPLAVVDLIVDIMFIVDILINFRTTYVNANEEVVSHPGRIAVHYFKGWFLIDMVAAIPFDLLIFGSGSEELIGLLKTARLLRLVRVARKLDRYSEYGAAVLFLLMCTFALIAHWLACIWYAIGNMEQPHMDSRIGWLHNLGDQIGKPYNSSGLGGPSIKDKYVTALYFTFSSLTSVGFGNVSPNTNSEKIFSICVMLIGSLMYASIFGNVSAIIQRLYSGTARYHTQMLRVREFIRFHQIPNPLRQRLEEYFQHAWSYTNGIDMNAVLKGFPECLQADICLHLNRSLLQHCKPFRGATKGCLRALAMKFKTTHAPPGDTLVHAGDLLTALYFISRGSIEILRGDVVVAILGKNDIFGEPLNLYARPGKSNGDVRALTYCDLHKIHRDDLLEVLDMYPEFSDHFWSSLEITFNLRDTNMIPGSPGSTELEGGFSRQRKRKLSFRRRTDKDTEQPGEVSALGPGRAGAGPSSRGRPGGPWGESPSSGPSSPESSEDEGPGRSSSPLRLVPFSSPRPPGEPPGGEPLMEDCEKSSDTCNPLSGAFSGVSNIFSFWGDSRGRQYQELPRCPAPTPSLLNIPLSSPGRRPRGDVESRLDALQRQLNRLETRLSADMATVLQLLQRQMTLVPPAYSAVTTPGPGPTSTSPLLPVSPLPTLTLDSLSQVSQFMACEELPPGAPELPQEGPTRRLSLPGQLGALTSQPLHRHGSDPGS
row,SMILES,hERG blockade
1,Nc1c(S(=O)(=O)O)cc(S(=O)(=O)O)c2ccc(N=Nc3ccccc3)c(O)c12,11.9%
2,Cn1c(=O)c2c(ncn2CN2CCN(Cn3cnc4c3c(=O)n(C)c(=O)n4C)CC2)n(C)c1=O,0.775%
3,c1nc(NCCc2cnc[nH]2)c2[nH]cnc2n1,-31% (active)
4,CC(C)C1OC(C=Cc2ccccc2)OCC1(C)C (stereo not drawn),10.1%
5,CC(C)N1CCN(c2ccncc2S(=O)(=O)N2CCCCC2)CC1,4.4%
6,c1ccc2c(c1)-c1ccccc1C2N1CC2CCC(CC2)C1,-7.32%
7,COc1ccc2cc1Oc1ccc(cc1)CC1c3cc(c(OC)cc3CCN1C)Oc1c(OC)c(OC)cc3c1C(C2)N(C)CC3 (stereo not drawn),70.1% (active)
8,O=S(=O)(O)c1cc(S(=O)(=O)O)c2c(N=Nc3cccc4ccccc34)c(O)ccc2c1,14.2%
9,O=P(O)(O)OC1OC(CO)C(O)C(O)C1O (stereo not drawn),-24.6% (active)
10,Cc1cn(C2CC(N=[N+]=[N-])C(CO)O2)c(=O)[nH]c1=O (stereo not drawn),9.12%
11,C=CCNS(=O)(=O)c1ncnc2nc[nH]c12,-2.53%
12,CC(=NNC1=NCCN1)c1cn(C2=NCCN2)nc1C,48.8% (active)
13,Clc1ccccc1C(Nc1cnccn1)Nc1cnccn1,21.5% (active)
14,O=C(O)c1cc2c(cc1S(=O)(=O)O)C1C(C3C2C2(Cl)C(Cl)=C(Cl)C3(Cl)C2(Cl)Cl)C2(Cl)C(Cl)=C(Cl)C1(Cl)C2(Cl)Cl (stereo not drawn),3.63%
15,c1ccc(CCNCc2ccco2)nc1,-7.49%
16,O=C(O)C1CCCN1Cc1c[nH]c2ccccc12 (stereo not drawn),-17.1%
17,Cc1ccc2c(c1)NC(c1ccc(C(=O)O)cc1)c1cccn1-2 (stereo not drawn),-13.1%
18,C[N+](C)(C)c1cc2c(nn1)Nc1ccccc1S2,43.5% (active)
19,O=C(O)c1nn(-c2ccccc2-c2n[nH]c(=O)[nH]c2=O)c(=O)[nH]c1=O,7.69%
20,C[N+](C)(C)c1ncnc2c1ncn2C1CC(O)C(CO)O1 (stereo not drawn),-5.95%
21,C=CCC(C(=O)O)c1ccccc1 (stereo not drawn),-1.33%
22,c1ccc2nc(CCC3CCCCN3)ccc2c1 (stereo not drawn),-2.95%
23,N=C(N)C(N=Nc1ccccc1)C(=N)N (stereo not drawn),14.2%
24,O=C(O)CCC(=O)c1ccc2sc3ccccc3c2c1,-5.18%
25,c1cc(CNCCN2CCNCC2)ccn1,-17.5%
26,CN(C)CCCn1c2ccccc2c2cnccc21,90.4% (active)

row,SMILES,hERG blockade
1,CC(O)(c1ccccc1)c1nccc2ccccc12 (stereo not drawn),0.101%
2,NS(=O)(=O)c1ccc(N=Nc2nc3[nH]cnc(=S)c3[nH]2)cc1,-16.4%
3,O=C(O)C(Cc1ccccc1)N1C(=O)c2ccccc2C1=O (stereo not drawn),13.1%
4,O=C(SCc1cccc2ccccc12)c1ccc(Cl)cc1,-11.8%
5,CC(=O)NC(Cc1c[nH]c2ccccc12)C(=O)O (stereo not drawn),2.72%
6,OC(CC1CCCCN1)c1ccc2c(c1)oc1ccccc12 (stereo not drawn),4.42%
7,Cc1ncn(-c2ccccc2O)c1C,-3.27%
8,Clc1ccc(Cl)c(Nc2ccnc(SCc3ccccc3)n2)c1,-4.72%
9,Cc1cc(Cl)ccc1Nc1sc(C(=O)c2cc3cc(Cl)ccc3o2)c(N)c1C#N,24% (active)
10,Oc1ccc(Cn2c(-c3ccc(O)cc3)nc3ccccc32)cc1,9.19%
11,CC(CCCC1SCC2NC(=O)NC21)C(=O)O (stereo not drawn),6.78%
12,O=Nc1c(O)[nH]c2ccccc12.O=Nc1c(O)[nH]c2ccccc12.[Cu],0.0535%
13,Cc1c(Cl)cc(C(C)(C)C)c(O)c1Cc1c(C)c(Cl)cc(C(C)(C)C)c1O,0.223%
14,c1ccc(-c2cnc(-c3ccc(-c4ncc(-c5ccccc5)o4)cc3)o2)cc1,-6.76%
15,COc1c2c(c3c(c1CCC(=O)O)OC(C)(C)C=C3)OC(C)(C)C=C2,-28.9% (active)
16,CC(C)N(CC(=O)O)CC(=O)O,7.91%
17,CN(C)CCNS(=O)(=O)N(C)C,6.32%
18,O=c1c2ccccc2sc2c(CO)ccc(NCCN3CCCCC3)c12,46% (active)
19,CN1CCCC1c1cccnc1.O=C(O)c1ccccc1O.O=C([OH2+])c1ccccc1O.O=C([OH2+])c1ccccc1O.[Mn+2] (stereo not drawn),13.4%
20,O=c1[nH]c(=S)[nH]c(-c2ccccc2)c1Cc1c(O)ccc2ccccc12,-0.358%
21,Cc1cc(Cl)nc(NC(=O)CSc2ccc(Cl)cc2)n1,-7.4%
22,CN(CC(=O)O)CC(=O)O,9.14%
23,CCN(CCO)CC1CCCC2CCCCC21 (stereo not drawn),-6.41%
24,CC(=O)C(C(c1ccccc1)N1CCOCC1)N1CCOCC1 (stereo not drawn),-3.85%
25,CC(=O)n1c(COS(C)(=O)=O)nc2ccccc21,4.86%
26,O=C(O)c1nn(-c2ccc(Cl)cc2)c2c1C(=O)c1ccccc1C2=O,26% (active)

row,SMILES,hERG blockade
1,OCC1CCCC(n2cnc3c(=S)nc[nH]c32)O1 (stereo not drawn),-13.5%
2,O=C(O)c1nc(-c2ccccc2)[nH]c1C(=O)O,4.21%
3,O=[N+]([O-])c1ccc2c(c1)S(=O)c1ccccc1-2 (stereo not drawn),13.4%
4,CC(C)c1ccc(C(C(=O)O)=C(O)C(=O)O)cc1,6.01%
5,COc1c(O)ccc2c1CN1CCc3cc4c(cc3C1C2)OCO4 (stereo not drawn),22.7% (active)
6,COc1cccc2c1C(CO)N1C(C#N)C3CC(C(=O)O)C(C1C2)N3C (stereo not drawn),-24.5% (active)
7,O=C(O)c1nnsc1COCc1ccccc1,7.88%
8,Oc1ccc(Cc2cc(Cl)cc(Cl)c2O)cc1Cl,45.1% (active)
9,COc1ccc2cc1Oc1ccc(cc1)CC1c3c(cc(OC)c4c3Oc3cc5c(cc3O4)CCNC5C2)CCN1C (stereo not drawn),79.4% (active)
10,O=C(O)C(CCc1ccccn1)c1ccccc1 (stereo not drawn),5.69%
11,NCc1nnn(Cc2ccccc2)c1N,0.879%
12,Clc1ccc2c(NC3CCC(N4CCCCC4)CC3)ccnc2c1 (stereo not drawn),53.4% (active)
13,O=C(c1ccccc1)C(Nc1ccc2ccccc2c1)c1ccccc1 (stereo not drawn),25.3% (active)
14,Nc1nc(SCC(=O)O)[nH]c(=O)c1N,5.23%
15,O=C(O)Cc1[nH]cnc1C(=O)O,-3.29%
16,N=Nc1c(OC(=O)Nc2ccccc2)[nH]c2ccccc12,18.5%
17,O=C1c2ccccc2C(=O)N1CC1(C(=O)O)NCCS1(=O)=O (stereo not drawn),4.44%
18,CC1CC2C3CCC4=CC(=O)C=CC4(C)C3(F)C(O)CC2(C)C1(O)C(=O)COP(=O)(O)O (stereo not drawn),-1.33%
19,Cc1onc(-c2c(F)cccc2Cl)c1C(=O)NC1C(=O)N2C1SC(C)(C)C2C(=O)O (stereo not drawn),8.23%
20,CC(=O)Nc1ccc(S(=O)(=O)N=S(C)C)cc1,14.2%
21,Nc1nc(SCc2ccccc2Cl)cc(C(=O)O)n1,-7.45%
22,CN1CCCC1c1cccnc1.O=C(O)c1ccccc1O.O=C([OH2+])c1ccccc1O.O=C([OH2+])c1ccccc1O.O=C([OH2+])c1ccccc1O.[Mn+2] (stereo not drawn),15.5%
23,O=C(O)C1CCCCC1c1c2ccc(=O)c(O)c-2oc2c(O)c(O)ccc12 (stereo not drawn),-2.68%
24,Clc1ccc(CSCCc2ccncc2)cc1Cl,14.8%
25,CS(=O)(=O)Nc1ccc(Nc2c3ccccc3nc3ccccc23)cc1,30.8% (active)
26,CC(C)(N)C(=O)NC1C(=O)N2C1SC(C)(C)C2C(=O)O (stereo not drawn),-3.34%

row,SMILES,hERG blockade
1,Cc1ccc(S(=O)(=O)NC(C(=O)O)C(C)C)cc1 (stereo not drawn),0.497%
2,NC(=O)C1CCCN1Cc1ccc2c(c1)OCO2 (stereo not drawn),-14.4%
3,O=C(O)c1cccc2cccc(-c3cccc4cccc(C(=O)O)c34)c12,-6.19%
4,O=C1CSC(=S)N1N=Cc1ccc(Cl)c([N+](=O)[O-])c1,8.8%
5,OCC1OC(N2CCN(C3OC(CO)C(O)C(O)C3O)CC2)C(O)C(O)C1O (stereo not drawn),-5.49%
6,Cc1cc(N)c2cc(OCCOc3ccc4nc(C)cc(N)c4c3)ccc2n1,38.9% (active)
7,Nc1ccc(N(S(=O)(=O)c2ccccc2)S(=O)(=O)c2ccccc2)c(Cl)c1,0.845%
8,Oc1ccc2ccccc2c1Cc1c(O)ccc2ccccc12,8.8%
9,C[N+](C)(C)CC(=O)NN=Cc1ccncc1,-9.76%
10,CCCC(c1cc(C(C)(C)C)c(O)cc1C)c1cc(C(C)(C)C)c(O)cc1C,4.17%
11,O=C1C(Cl)=C(Nc2ccc(S(=O)(=O)Nc3ccccn3)cc2)C(=O)c2ccccc21,9.57%
12,CC(CC(=O)O)C(C(=O)O)C(=O)O (stereo not drawn),2.78%
13,O=C(O)CCc1nc(-c2ccccc2)c(-c2ccccc2)o1,1.96%
14,CC(=O)CC(=O)Nc1ccc2ccccc2c1,2.34%
15,Clc1ccccc1C(Nc1ncccn1)Nc1ncccn1,3.73%
16,Cc1cc(Cl)ccc1OCC(=O)Oc1c(Cl)c(Cl)c(Cl)c(Cl)c1Cl,-9.38%
17,Nc1ccc(N=Nc2c(S(=O)(=O)O)cc3ccccc3c2S(=O)(=O)O)cc1,5.01%
18,O=c1c[n+](CCCC[n+]2cc(=O)o[nH]2)[nH]o1,-2.64%
19,CCOP1(=O)OCC2OC(n3cnc4c(N)ncnc43)C(O)C2O1 (stereo not drawn),5.38%
20,O=C(O)C1(C(=O)O)CCN(S(=O)(=O)c2ccccc2)CC1,-10%
21,CC1CCCC(CC(=O)O)(CC(=O)O)C1 (stereo not drawn),-3.65%
22,Cc1ccc(S(=O)(=O)OC2CC(C(C)(C)C)CCC2c2ccccc2)cc1 (stereo not drawn),2.36%
23,Nc1ccc(S(=O)(=O)NCCS(=O)(=O)O)cc1,-20.3% (active)
24,Cc1cc(=Nc2ccc3c(c2)c(N)cc(C)[n+]3C)nc(N)n1C,30.2% (active)
25,O=C(O)c1ccc(SSc2ccc(C(=O)O)cn2)nc1,-6.71%
